# Vif-APOBEC3G blk = qHTS for Inhibitors of Vif-A3G Interactions: qHTS; 410,000 compounds, 0.076% hits; DNA dC->dU-editing enzyme APOBEC-3G (Homo sapiens), Q9HC16; HeLa A3G-eYFP + Vif (tagged APOBEC3G with the HIV-1 protein that degrades it), YFP fluorescence, overnight; Potency, µM (titrated, usually from 46.1 µM), without a hit: top-dose activity, negative = active, usual class: inhibitors; AID 602310, 2012; further: potency means the concentration at half of the fitted maximal effect; on the % scale 0 is the no-effect control and ±100 the full control effect; nearly all actives have a fitted effect of over 60% in size
# Target sequence (Q9HC16 whole entry, looked up): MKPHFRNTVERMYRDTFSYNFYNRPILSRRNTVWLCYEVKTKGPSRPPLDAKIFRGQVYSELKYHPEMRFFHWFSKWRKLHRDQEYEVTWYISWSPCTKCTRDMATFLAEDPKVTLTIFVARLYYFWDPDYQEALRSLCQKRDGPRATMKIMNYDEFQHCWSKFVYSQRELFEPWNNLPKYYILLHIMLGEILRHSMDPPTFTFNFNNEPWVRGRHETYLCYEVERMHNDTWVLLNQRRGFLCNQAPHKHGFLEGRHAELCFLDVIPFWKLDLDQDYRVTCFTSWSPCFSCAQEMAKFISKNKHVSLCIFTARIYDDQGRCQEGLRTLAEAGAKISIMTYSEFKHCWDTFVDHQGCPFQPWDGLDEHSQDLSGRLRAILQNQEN
#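 HeLa cells stably expressing Vif and C-terminally eYFP-tagged A3G, seeded overnight at 37 deg C, then exposed to compound by pintool overnight at 37 deg C. Rise in yellow fluorescence (Ex 488/Em 500-530, Acumen) marks blocked Vif-driven A3G degradation.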
# Vif-APOBEC3F blk = qHTS for Inhibitors of Vif-A3F Interactions: qHTS | HeLa A3F-eYFP + Vif (tagged APOBEC3F with the HIV-1 protein that degrades it), YFP fluorescence increase | Potency, µM (highest dose often 46.1 µM), for inactives: top-dose activity, negative = active | 390,000 compounds, 0.2% hits; further: potency means the concentration at half of the fitted maximal effect; % of control where 0% means no effect; nearly all actives have a fitted effect of over 65% in size
#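 HeLa cells stably expressing A3F-eYFP plus Vif, plated and incubated overnight at 37 deg C, then exposed to compounds overnight at 37 deg C. Blocked degradation read as raised yellow fluorescence (Ex 488/Em 500-530).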
# PLK1 PBD inh = qHTS for Inhibitors of PLK1-PDB (polo-like kinase 1 - polo-box domain): Primary Screen. Potency, µM, for inactives: max response, negative = inhibition, usual class: inhibitors. Plk1 PBD binding of FITC phosphopeptide, fluorescence polarization. Serine/threonine-protein kinase PLK1 (Homo sapiens), P53350. 360,000 compounds, 2.8% hits; further: potency means the concentration at half of the fitted maximal effect; series mostly up to about 57 µM; on the % scale 0 is the no-effect control and ±100 the full control effect; nearly all actives have a fitted effect of over 65% in size
# VDR inh = Inhibitors of the vitamin D receptor (VDR): qHTS. Vitamin D3 receptor (Homo sapiens), P11473. VDR-SRC2-3 peptide fluorescence polarization, 2 h. Potency, µM, for the others: max response, negative = inhibition, hits mostly inhibitors. 400,000 compounds, 0.93% hits; further: potency means the concentration at half of the fitted maximal effect; on the % scale 0 is the no-effect control and ±100 the full control effect
#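 The screen uses fluorescence polarization to detect compounds that interfere with recruitment of the SRC2-3 coactivator peptide to VDR; plates are read after 2 h at room temperature.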
# TSHR antagonist = Antagonists of the Thyroid Stimulating Hormone Receptor: HTS campaign. 330,000 compounds, 0.2% hits. TSHR-expressing cells, TSH-stimulated cAMP HTRF, 2 h; stronger effect = lower value. activity change, negative = inhibition, % at 11.5 µM. Thyrotropin receptor (Homo sapiens), P16473;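 active means activity change below a set negative limit, meaning inhibition stronger than a set level, cut at about -70% in these data; inconclusive means activity change between two set negative limits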; further: on the % scale 0 is the no-effect control and ±100 the full control effect
#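 Freshly harvested TSHR cells receive pin-tooled compound, then EC80 TSH at 4nM final. After 2 hours at 37 deg C, antibody in lysis buffer and cAMP-d2 are added; 30 minutes at ambient temperature precede the HTRF read.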
# * hit, by the source's call; ? = inconclusive; nt = not tested or not shown. The list is not random: actives were taken first. Their share in the collection is about 3.1%. Unless noted, the call rests on the fitted dose curve; in most records, active means well fitted curve in the direction sought with a large enough effect; inconclusive means small, poorly fitted or top-dose-only effect, or another doubt; inactive means no such curve, though single readings can be large; an effect the other way counts as inactive or inconclusive.
SMILES,Vif-APOBEC3G blk,Vif-APOBEC3F blk,PLK1 PBD inh,VDR inh,TSHR antagonist
COc1ccc(Cl)c(Cn2cnc3c(cnn3C(C)(C)C)c2=O)c1F,-0.5%,nt,nt,nt,nt
C=CCn1c(SCC(=O)NC2CC2)nc2sc(CC)cc2c1=O,11.3%,-3.6%,26.7µM*,-20.8%,-4.0
COc1cc(Nc2nc3ccccc3n3nnnc23)cc(OC)c1OC,?,6.31µM*,5.9%,7.4%,-11.4
COc1cc(NC(=O)c2ccc3c(c2)OCO3)ccc1NC(=O)C(C)C,-1.8%,nt,29.9µM*,3.4%,-3.9
Cc1cc(N)ccc1N1CCCC1,2.2%,-11.5%,?,70.8µM*,0.7
CCCCCCCCCCCCCCC(C(=O)O)C(O)(CC(=O)OC)C(=O)O (configuration not stated),nt,nt,nt,22.4µM*,nt
CCN(CCCNC(=O)c1cc2c(=O)[nH]c3ccc(C)cc3c2s1)Cc1ccccc1,-22.3%,1.7%,nt,-14.9%,nt
CC(C)(C)C1(C)OC(=O)C(=Cc2ccc(OCC(=O)Nc3ccccc3)cc2)C(=O)O1 (configuration not stated),1.6%,-3.9%,2.38µM*,10.6%,2.4
N#C/C(=C\c1cccs1)C(=O)NCc1ccccc1,-2.3%,-21.1%,3.36µM*,44.7µM*,-5.5
CC[C@H](C)[C@H](NC(=O)[C@H](Cc1ccc(O)cc1)NC(=O)[C@H](Cc1cnc[nH]1)NC(=O)[C@H](CCCNC(=N)N)NC(=O)[C@H](CC(C)C)NC(=O)[C@H](C)NC(=O)[C@H](CO)NC(=O)[C@H](Cc1ccc(O)cc1)NC(=O)[C@H](Cc1ccc(O)cc1)NC(=O)[C@H](CCCNC(=N)N)NC(=O)[C@H](C)NC(=O)[C@H](CCSC)NC(=O)[C@H](CC(=O)O)NC(=O)[C@H](CCC(=O)O)NC(=O)[C@H](C)NC(=O)[C@@H]1CCCN1C(=O)[C@H](C)NC(=O)[C@H](CC(=O)O)NC(=O)[C@H](CCC(=O)O)NC(=O)CNC(=O)[C@@H]1CCCN1C(=O)[C@H](CC(N)=O)NC(=O)[C@H](CC(=O)O)NC(=O)[C@@H]1CCCN1C(=O)[C@H](CCCCN)NC(=O)[C@H](CO)NC(=O)[C@@H]1CCCN1C(=O)[C@@H](N)Cc1ccc(O)cc1)C(=O)N[C@@H](CC(N)=O)C(=O)N[C@@H](CC(C)C)C(=O)N[C@@H](CC(C)C)C(=O)N[C@H](C(=O)N[C@@H](CCCNC(=N)N)C(=O)N1CCC[C@H]1C(=O)N[C@@H](CCCNC(=N)N)C(=O)N[C@@H](Cc1ccc(O)cc1)C(N)=O)[C@@H](C)O,nt,nt,nt,1.2%,nt
COCCn1c(C)cc(C2=NNC(=Nc3ccccc3F)SC2)c1C,1.7%,-9.9%,-16.1%,-8.6%,12.6
S=C1NC2=C(CCC/C2=C\c2ccc(Cl)cc2)C(c2ccc(Cl)cc2)N1 (configuration not stated),1.2%,8.6%,?,?,2.8
CN(CC(=O)Nc1cccc(F)c1)C(=O)CNS(=O)(=O)c1ccc(N(C)C)c([N+](=O)[O-])c1,-1.2%,1.5%,15µM*,?,17.9
CCCCC[C@H](O)/C=C/C1C(=O)C=C[C@H]1C/C=C\CCCC(=O)OC (some centres not stated),?,6.0%,-16.2%,25.1µM*,nt
Cn1cc(/C=C2\SC(=S)N(NC(=O)c3ccccc3Cl)C2=O)c2ccccc21,?,11.2µM*,13.1%,-7.2%,-0.3
O=C(CSc1nc(-c2ccc(F)cc2)cc(C(F)(F)F)n1)NCc1cccs1,-2.2%,2.5%,-9.4%,-14.3%,-4.7
O=C(CSc1nc(-c2ccc(F)cc2)cc(C(F)(F)F)n1)NCc1ccco1,0.0%,-3.9%,2.99µM*,-28.0%,4.5
Cc1ccc(-n2c(=O)c3c(C)c(C(=O)N(C)C)sc3n(CC(=O)C(C)(C)C)c2=O)cc1C,1.5%,0.4%,nt,13.0%,nt
O=C(Nc1cccc(C(=O)O)c1)/C(=C\c1ccc2c(c1)OCO2)NC(=O)c1ccc(Br)o1,1.1%,-13.0%,?,22.1%,-2.2
O=C1CC(Sc2nnc(-c3ccccc3O)o2)C(=O)N1c1ccccc1 (configuration not stated),1.9%,-0.4%,?,13.7%,-17.5
CCC(=O)Nc1sc(Cc2ccc3c(c2)OCO3)c(C)c1C(N)=O,-22.9%,2.3%,21.2µM*,?,-4.4
O=C(CCl)N1c2ccccc2Oc2ccc3ccccc3c21,?,?,8.44µM*,20µM*,nt
Cc1cc(NC(=O)c2ccco2)cc(-c2nc3cc(Cl)ccc3o2)c1O,?,11.2µM*,nt,0.4%,nt
Cc1cccc(CNc2nc(-c3ccccc3CN(C)C)nc3ccccc23)c1,nt,nt,nt,-0.4%,nt
CCCCn1nc(-c2ccccc2)c2nc3ccccc3nc21,nt,nt,nt,nt,0.9
c1ccc(C2=Nn3c(nnc3-c3cccs3)SC2)cc1,0.8%,-12.4%,-1.8%,-0.1%,-11.4
Cc1ccc(NS(=O)(=O)c2ccc(NC(=O)C3CC3)cc2)c(C)c1,0.3%,-0.8%,1.5%,-0.9%,-17.7
COc1ccccc1NS(=O)(=O)c1cc(NC(=O)COc2ccccc2F)ccc1N1CCOCC1,1.4%,-4.4%,23.8µM*,?,-18.3

# Screens from PubChem.
